Only a selection was taken, and hits are over-represented in it overall.
AmpC inh detg: blocks E. coli AmpC beta-lactamase in detergent assay. Potency, µM (series often up to 114 µM), inactives show at the top dose activity change, negative = inhibition, actives largely listed as inhibitors. P00811. 0.041% of 370,000 active. AID 485294. AmpC hydrolysis of nitrocefin, absorbance 480 nm, 0.01% Triton;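 also: potency is read from the fitted curve at half-maximal effect; 0% = no-compound wells and -100% = no-enzyme wells; nearly all actives have a fitted effect of over 25% in size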
Target sequence (P00811 whole entry, looked up): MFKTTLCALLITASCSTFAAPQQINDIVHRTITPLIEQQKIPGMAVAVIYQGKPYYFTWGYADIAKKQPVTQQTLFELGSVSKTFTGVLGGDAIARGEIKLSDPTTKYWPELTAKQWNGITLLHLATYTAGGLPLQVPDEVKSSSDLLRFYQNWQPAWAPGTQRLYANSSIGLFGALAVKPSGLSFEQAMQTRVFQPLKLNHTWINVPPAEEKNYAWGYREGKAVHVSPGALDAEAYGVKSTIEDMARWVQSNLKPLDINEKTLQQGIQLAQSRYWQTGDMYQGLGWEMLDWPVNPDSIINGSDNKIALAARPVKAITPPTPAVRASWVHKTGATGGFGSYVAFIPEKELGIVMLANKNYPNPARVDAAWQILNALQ
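20 mM phosphate pH 7.0 + 0.01% (detergent screen) or 0.0001% Triton X-100; 5.3 nM AmpC reagent; cpd preinc 15 min RT; nitrocefin (800 uM stock) to start; A480 q20 s × 4 min; Activity was normalised to no-enzyme and no-compound control wells.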
AMA1-RON2 inh: inhibitors of Plasmodium falciparum AMA1-RON2 interaction; Potency, µM (doses to about 58.2 µM), for inactives: top-dose activity change, negative = inhibition, hits mostly inhibitors; AlphaScreen AMA1-biotinylated RON2 peptide binding; 0.2% of 360,000 active;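 also: potency is read from the fitted curve at half-maximal effect; 0% = vehicle wells and -100% = peptide control; nearly all actives have a fitted effect of over 45% in size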
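AMA1 (3D7) with his tag at 25 nM final met compounds first, then biotinylated RON2 peptide at 25 nM; detection used donor plus acceptor beads, 10 µg/mL apiece, read by AlphaScreen after 30 min at room temperature.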
CHX counter: counter-screen hit for Shiga toxin inhibitors, cycloheximide; AID 2314; 12% of 300,000 active; cell reporter, cycloheximide protein synthesis inhibition counterscreen; max response, %; in the data active = max response mostly above about 13%, no sharp cut-off; inactive = mostly below about 14%; also: read at 38.3 µM for the half of the compounds with a filed dose; 0% is about no effect
Shiga toxin inh: inhibitors of Shiga toxin in Vero cells. Vero cells, Shiga toxin protein synthesis inhibition reporter. inhibition, % at 38.7 µM. 9.2% of 290,000 active; in the data active = inhibition mostly above about 28%, no sharp cut-off; inactive = mostly below about 43%; also: 0% is about no effect
AmpC inh no detg: inhibitors of E. coli AmpC beta-lactamase without detergent | AmpC nitrocefin hydrolysis, absorbance 480 nm, 0.0001% Triton | Potency, µM (titrated, usually from 57.1 µM), without a hit: at the top dose activity change, negative = inhibition, actives largely listed as inhibitors | 0.52% of 330,000 active;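 also: potency is read from the fitted curve at half-maximal effect; plate controls were no compound for no effect and no enzyme for full effect; nearly all actives have a fitted effect of over 20% in size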
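AmpC (5.3 nM in the dispensed reagent) in 20 mM phosphate pH 7.0 with 0.01% (detergent screen) or 0.0001% Triton X-100 was preincubated with compounds for 15 min at room temperature. Nitrocefin was then added from an 800 uM solution, and hydrolysis was followed at 480 nm.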
SARS PLpro yeast: blocks SARS-CoV papain-like protease in a yeast assay | S. cerevisiae expressing SARS-CoV PLpro, growth rescue | Potency, µM (doses to about 32.9 µM), for the others: at the top dose activity, positive = growth rescue, most hits filed as activators | 0.19% of 330,000 active; calls by dose curve; also: potency is read from the fitted curve at half-maximal effect; 0% is about no effect; nearly all actives have a fitted effect of over 55% in size
Active calls of the source: *; ? = inconclusive; nt = no result shown; ! = a repeat was not active; [ ] = dose if it differs, or a comment. Unless noted, calls follow the shape of the dose curve; as a rule, active = well fitted curve in the direction sought with a large enough effect; inconclusive = small, poorly fitted or top-dose-only effect, or another doubt; inactive = no such curve, though single readings can be large; an effect the other way counts as inactive or inconclusive.

SMILES	AmpC inh detg	AMA1-RON2 inh	CHX counter	Shiga toxin inh	AmpC inh no detg	SARS PLpro yeast
CCOC(=O)N1CCN(Cc2nc3cc(NC(=O)CC(C)C)ccc3n2C)CC1	-9.1%	4.4%	-4.5	-2.1	16.0%	0.5%
COC(=O)C1=C(C)N(Cc2ccc(C)cc2)C(=O)/C1=C\c1ccc(O)c(OC)c1	?	?	-3.1	-5.9	-32.5%	3.1%
O=C1NC(=O)C(=Cc2ccccc2Oc2ccc(F)cc2)C(=O)N1	3.5%	-14.2%	3.8	-2.5	-16.9%	-1.6%
COc1ccccc1CNC(=O)COC(=O)c1cccnc1SCC(=O)NCc1ccccc1OC	-1.8%	-6.4%	29.3*	67.9*	?	-0.4%
COc1ccc(CCNC(=O)c2ccc3nc(Cc4ccccc4)oc3c2)cc1OC	15.2%	nt	nt	nt	nt	nt
OCCc1ccc(-c2ccc(Cl)cc2)o1	-6.3%	2.5%	30.6*	107.8*	-18.1%	-4.8%
O=C(c1cccc(N2C(=O)C3CC=CCC3C2=O)c1)N1CCCc2ccccc21 (centres undefined)	-0.2%	1.1%	35.5*	74.5*	12.3%	0.9%
O=C(N/N=C/c1ccc([N+](=O)[O-])o1)C(=O)Nc1ccc(C(=O)O)cc1	1.0%	31.8%	0.7	1.6	-3.5%	1.1%
O=C(CC1Sc2ccccc2NC1=O)Nc1cccnc1 (centres undefined)	-5.4%	20.2%	-4.7	-3.2	-23.7%	5.3%
COc1ccc(NC(=O)c2cc(-c3ccccc3OC)on2)cc1	-6.8%	7.3%	19.4*	88.5*	-25.5%	2.7%
COc1ccc(CN(C(=O)CNC(=O)c2ccco2)C(C(=O)NCC2CCCO2)c2ccccc2)cc1 (centres undefined)	4.7%	-20.2%	7.8	1.3	56.7%	3.1%
COc1ccc(-c2ccc3oc(-c4ccsc4)c(-c4ccc(Br)nc4)c3c2)cc1	nt	nt	nt	nt	-23.1%	6.1%
Cn1c(=O)c2c(ncn2CC(=O)N(Cc2ccccc2)c2ccccn2)n(C)c1=O	?	4.0%	-1.2	-2.2	-1.8%	-1.0%
O=C(NCc1ccc2c(c1)OCO2)C1CCCN1C(=O)Nc1ccccc1 (centres undefined)	0.9%	-2.1%	-1.8	-1.7	0.5%	2.2%
CCn1ncc(C(=O)Nc2cc(C)on2)c1C	?	24.6%	47.3*	38.0	-36.9%	-0.5%
Cc1ccc(O)c(/C=N/NC(=O)CN2CCCC2)c1	1.4%	87.7%	-1.6	26.0	-14.3%	-6.7%
Cc1ccc2oc(=O)n(CCCOc3ccccc3C)c2c1	7.8%	14.1%	15.7*	44.8*	1.2%	-0.9%
CCC(Oc1ccccc1F)C(=O)N1CCC(c2nc3ccccc3s2)CC1 (centres undefined)	18.9%	nt	nt	nt	nt	nt
CCc1ccc(NC(=O)c2cc3ccccn3n2)cc1	2.4%	nt	nt	nt	nt	nt
COc1ccc(C(CC(=O)c2ccccc2)S(=O)(=O)c2ccc(C)cc2)cc1 (centres undefined)	0.9%	3.4%	33.8*	32.7*	-17.5%	-0.1%
CCc1ccc2[nH]c(=O)c(C(c3nnnn3CC3CCCO3)N3CCCc4ccccc43)cc2c1 (centres undefined)	-4.1%	-14.0%	9.3	-10.5	26.2%	3.5%
Cc1cc(C)cc(OC(C)C(=O)Nc2nonc2-c2ccc(Br)cc2)c1 (centres undefined)	25.2%	nt	nt	nt	nt	nt
CC(=O)c1ccc(N2CCN(C(=O)c3cc(-c4ccncc4)nc4ccc(Cl)cc34)CC2)cc1	0.8%	4.5%	14.2*	23.8	1.0%	?
COc1ccc(C2=NN(C(=O)CN3CCCCC3)C(c3ccc(C)cc3)C2)cc1 (centres undefined)	-7.7%	-4.1%	-4.1	-12.7	75.9%	-0.3%
CCCNC(=O)c1onc(CSc2ccc(Cl)cc2)c1C(=O)NCCOC	nt	-8.6%	nt	nt	nt	nt
SMILES	AmpC inh detg	AMA1-RON2 inh	CHX counter	Shiga toxin inh	AmpC inh no detg	SARS PLpro yeast
CCc1ccc(-n2cccc2/C=C2/C(=N)N3C(=NC2=O)SN=C3S(C)(=O)=O)cc1	?	-6.2%	-1.7	1.1	?	-13.8%
CC(=O)c1cc(C#N)c(SCCC(C)C)nc1C	1.8%	7.6%	4.1	10.8	10.2%	-1.0%
CCN(CC)/C(Sc1ccccc1)=C(/C(Cl)=C(Cl)Cl)[N+](=O)[O-]	-1.3%	-4.2%	24.3*	28.7	-8.4%	-2.0%
Clc1ccc(CN2CCCCCC2)cc1	-9.4%	4.5%	1.3	8.3	-13.3%	-5.9%
O=C(Nc1cccc(NC(=O)c2ccco2)c1)c1ccc2c(c1)OCCO2	?	-10.7%	21.6	43.0	-43.9%	0.8%
O=C(Cc1ccccc1)N/N=C/c1cc(Br)c(Br)o1	-7.6%	40.6%	42.9*	38.1*	-31.1%	1.7%
Cc1cc(/C=N/n2cnnc2)c(C)n1-c1ccc(OCc2ccccc2F)cc1	1.3%	-24.2%	25.8*	24.9	36.3%	-28.1%
N/C(=N\OC(=O)CCCc1ccccc1)c1cccnc1	6.7%	17.9%	21.3*	40.0*	-11.0%	-7.2%
O=C(c1cccs1)N1CCC(c2ccccc2)C1 (centres undefined)	-5.6%	-1.6%	41.2*	97.1*	-13.9%	-4.1%
O=[N+]([O-])c1cc(/C=N/O)ccc1N1CCCC1	4.3%	-5.8%	12.7	-3.2	-18.2%	1.3%
O=C1/C(=C/N(C(=O)c2ccco2)c2ccc(Cl)cc2)Sc2ccccc21	-6.4%	-12.3%	39.2*	90.9*	-40.9%	-11.9%
COc1cc(CN2CCCC(CCC(=O)NCc3ccc(C)o3)C2)cc2c1OCO2 (centres undefined)	3.4%	-12.1%	-2.1	-13.8	14.3%	0.2%
O=C(O)c1ccc2c(c1)ncn2C1CCCC1	2.6%	-8.2%	47.8*	113.6*	-12.7%	4.8%
CC(=O)c1ccc(NC(=S)NCCc2ccccn2)cc1	-0.1%	2.5%[11.6 µM]	43.4*	20.8*	-17.2%	14.1%
Cc1ccc(NC(=O)CCN2CCCCC2)cc1	?	-1.8%	28.5*	41.5*	-19.9%	1.6%
CC(C)(CO)Nc1nc(Cl)nc(NC2CCCCC2)n1	6.1%	5.8%	20.3*	27.3	-14.7%	1.4%
Fc1ccc(N/N=C(/c2ccccc2)c2ccccn2)cc1	9.3%	-9.0%	30.4*	13.0	-13.4%	?
Cc1c(O)c(=O)ccn1Cc1ccccc1	?	107.2%	-4.1	-12.1	-37.1%	10µM*
COCCNC(=S)N/N=C(\C)c1cccc(C(F)(F)F)c1	-1.6%	33.0%	-2.0	-13.5	0.3%	19.1%
O=C(Nc1cccc(Cl)c1)c1c(O)c2c(n(Cc3ccco3)c1=O)CCCC2	-1.1%	4.4%	31.4*	57.1	-10.5%	4.5%
COc1cccc(NC(=O)C(=O)NCCc2csc3nc(-c4ccccc4C)nn23)c1	1.8%	nt	nt	nt	nt	nt
O=C(NCc1ccccn1)Nc1ccc2c(c1)OCO2	-10.0%	26.4%	57.1*	101.2*	-18.9%	5.6%
CC1=Nc2cc(C(=O)NCc3ccccc3Cl)ccc2Sc2c(C)ccc(C)c21	11.7%	nt	nt	nt	nt	nt
